# Source: PubChem BioAssay
# D1 antag – human D1 dopamine receptor antagonism; HEK293 TREx D1 cells, calcium flux, dopamine EC80; stronger effect = lower value; activity change, negative = inhibition, % at 10 µM; 360,000 compounds, 3.2% hits; in the data active means activity change below about -30%; further: on the % scale 0 is the no-effect control and ±100 the full control effect
# Target sequence (P21728 whole entry, looked up): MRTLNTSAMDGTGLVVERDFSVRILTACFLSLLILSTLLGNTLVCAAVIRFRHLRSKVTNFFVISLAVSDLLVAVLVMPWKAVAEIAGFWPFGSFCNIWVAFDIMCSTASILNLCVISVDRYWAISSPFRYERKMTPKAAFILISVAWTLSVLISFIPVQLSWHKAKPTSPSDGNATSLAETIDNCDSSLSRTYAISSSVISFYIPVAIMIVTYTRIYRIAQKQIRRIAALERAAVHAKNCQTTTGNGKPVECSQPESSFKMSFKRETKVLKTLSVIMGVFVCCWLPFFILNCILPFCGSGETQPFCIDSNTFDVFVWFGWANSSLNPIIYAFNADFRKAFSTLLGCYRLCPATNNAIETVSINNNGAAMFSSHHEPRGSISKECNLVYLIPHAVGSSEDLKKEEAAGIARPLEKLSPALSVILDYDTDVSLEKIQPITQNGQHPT
#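 Using tetracycline-induced force-coupled D1 Hek293 cells and a calcium dye, signals were followed for 180 s after compound, then for 180 s after EC80 dopamine, to detect inhibitors.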
# D1 agonist – activates the human D1 dopamine receptor; 360,000 compounds, 1% hits; AID 504660; P21728; HEK293 T-REx D1 cells, calcium flux, agonist mode; activation, % at 2 µM; in the data active means activation above about 30%; further: 0% is about no effect
#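 Inducible HEK293 T-REx D1 cells, force-coupled to calcium signalling, were plated at 4000 cells/well with tetracycline and held overnight at 30 C. After no-wash calcium dye loading, compound-evoked calcium rise over 180 s flagged agonists.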
# D1 potentiator – enhances dopamine response at the human D1 receptor. P21728. HEK293 TREx D1 cells, calcium flux, dopamine EC20 potentiation. potentiation, % at 10 µM. 360,000 compounds, 0.036% hits; in the data active means potentiation above about 30%; further: 0% is about no effect
# D3 antag – antagonists of human D3 dopamine receptor | P35462 | D3R cells, DiscoveRx beta-arrestin luminescence, antagonist mode; stronger effect = lower value | max response, negative = inhibition, % | 360,000 compounds, 2.5% hits; in the data active means max response below about -50%; inconclusive means no clear call, values can overlap the other calls; further: on the % scale 0 is the no-effect control and ±100 the full control effect
#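 Cells plated overnight at 1500 cells/well, then exposed to library compounds with dopamine controls for 90 minutes at 37 degrees C. DiscoveRx reagent added for 30–60 minutes at room temperature; luminescence read, quantitative HTS format.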
# D3 ag – agonists of human D3 dopamine receptor; P35462; D3R DiscoveRx beta-arrestin cells, luminescence, 90 min; AID 652048; 410,000 compounds, 0.58% hits; max activation, %; in the data active means max activation above about 30%; further: 0% is about no effect
#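 Cells at 1500/well, incubated overnight, then treated with pinned compounds (dopamine as control) for 90 min at 37 degrees C. DiscoveRx reagent added for 30 - 60 minutes at room temperature; luminescence read.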
# Numbers without * were called inactive; ? = inconclusive; . = no result shown. Shown are actives, neighbours in structure and some others; about 6% of the full set was active somewhere.
SMILES,D1 antag,D1 agonist,D1 potentiator,D3 antag,D3 ag
CCOC(=O)Cn1nnnc1CN(Cc1ccccc1)Cc1cc2cc(CC)ccc2[nH]c1=O,-39.2*,1.7,-4.6,-9.1,3.3
O=C(NCC1CCCO1)C1CCN(C2CCN(Cc3ccco3)CC2)CC1 (configuration not stated),20.3,1.4,-3.2,-13.9,-4.3
OCCOc1ccc(CN2CCCC(N3CCN(c4ccc(F)cc4)CC3)C2)cc1 (configuration not stated),-42.9*,0.3,-4.8,-21.0,-2.2
CCC(=O)N1N=C(c2ccc(C)cc2)CC1c1ccco1 (configuration not stated),-37.2*,3.3,-3.1,16.2,-5.9
O=S(N1CCCCC1)C12CC3CC(CC(C3)C1)C2 (configuration not stated),-5.4,2.2,-1.6,4.5,4.0
COc1ccc2c(CNCc3cccs3)c(C(=O)O)n(Cc3cccc(F)c3)c2c1,10.1,-0.9,1.2,.,3.6
CCN1C(=O)[C@H]2[C@H]3CN=C(SCc4ccc(Cl)cc4)N3[C@@](Cc3ccccc3)(C(=O)OC)[C@H]2C1=O,.,.,.,-62.7*,-48.0
Cc1ccc2occ(/C=N/NC(=O)c3ccncc3)c(=O)c2c1,-33.8*,1.1,-2.0,4.3,7.8
CCN(CC)c1ccc(C(=C2C=CC(=[N+](CC)CC)C=C2)c2ccccc2)cc1,.,.,.,-104.5*,-15.7
COc1ccc(N=C2C(=O)N3c4c(cccc42)C(C)=CC3(C)C)cc1,4.1,2.6,-4.5,-50.2*,-27.6
O=C(Nc1ccccc1)c1cccc(S(=O)(=O)Nc2cccc(F)c2)c1,-40.1*,16.0,-0.7,.,8.8
COc1ccc(NC(=O)Cn2c(=O)n(CCCC(=O)NCCc3ccc(C)cc3)c(=O)c3ccccc32)cc1Cl,11.1,1.3,-1.2,.,6.2
CNC(=O)c1ccc(CSc2nc3cccnc3n2Cc2cccc(F)c2)cc1,-1.3,3.1,-1.9,.,6.8
O=C(O)c1ccccc1-c1ccc(C=c2sc3nc4cc(Br)cnc4n3c2=O)o1,.,.,.,-55.5*,-10.1
COc1ccc(-c2nc3cc(C)ccn3c2NCc2ccc3c(c2)OCO3)cc1,-31.1*,2.6,-0.5,-8.6,-1.7
CC(C)C[C@@H](CNCC(=O)[C@H](CC(=O)O)NC(=O)c1[nH]cnc1C(=O)N[C@H](CN)CC(C)C)NC(=O)c1nc[nH]c1C(=O)N[C@@H](C)C(=O)O,.,.,.,-52.8*,2.7
Cc1nn(CC(=O)NC2CC2)c(=O)c2cc3cc(F)ccc3n12,-2.4,1.5,-5.5,.,2.7
C/C(=N\NC(=O)Cc1ccc(Cl)cc1)c1ccc(F)cc1,-17.2,5.2,-0.1,-1.3,-3.0
O=C(Nc1nc2c(s1)CCCC2)c1ccc(Br)s1,-2.0,1.9,-1.4,-67.0*,-26.1
CCc1cc(C(=O)NCC(c2ccco2)N2CCCCC2)sc1C (configuration not stated),24.5,5.4,-0.1,-59.4*,-8.6
CC(C)Oc1ccc(CNC(=O)Cn2nc(N3CCN(c4ccccc4)CC3)ccc2=O)cc1,11.4,0.5,-3.0,.,10.7
CC(C)(C)C(=O)N1CCN(c2ccc(NC(=O)c3ccc([N+](=O)[O-])o3)cc2)CC1,-7.5,47.9*,-8.2,?,-13.1
CCCn1c(SCC(=O)Nc2cccc(C)n2)nc2c1c(=O)n(C)c(=O)n2C,-0.9,1.3,-3.0,8.5,5.0
CC(=O)Nc1nonc1-c1nnc(SCC(=O)N(C)c2ccccc2)n1C,4.3,-2.1,0.1,.,6.5
O=C(NC(NC(=S)Nc1c(Cl)cc(Cl)cc1Cl)C(Cl)(Cl)Cl)OCc1ccccc1 (configuration not stated),-3.1,4.3,-8.2,-76.1*,1.4
SMILES,D1 antag,D1 agonist,D1 potentiator,D3 antag,D3 ag
CC(C)/C=C1\CC/C(=C\c2ccc(N(C)C)cc2)C1=O,-30.9*,243.0*,2.5,-3.9,4.2
S=C(Nc1ccc(Br)cc1Cl)N1CCCC1,1.3,3.9,0.5,10.8,13.8
O=Cc1c(Sc2ccccn2)nc2ccccn2c1=O,-0.6,0.9,8.4,-51.7*,2.7
O=S1(=O)CC(N2CCC(c3ccccc3)CC2)CN1C1CCCCC1 (configuration not stated),.,.,.,-9.1,-3.3
Cc1cc(OCC(=O)Nc2ccc(N3CCN(C)CC3)cc2)ccc1Cl,-83.4*,24.4,-19.4,-22.7,-14.7
COC(=O)COc1ccc2c(c1)O/C(=C\c1ccco1)C2=O,-1.1,3.2,6.5,-18.7,1.2
Cc1cccc(NC(=O)Cc2nc(-c3c[nH]c(C(=O)N4CCCC4)c3)cs2)c1,-1.8,0.7,-4.6,46.0,51.6*
CC(C)C[C@@H](CNCC(=O)[C@H](Cc1c[nH]c2ccccc12)NC(=O)c1[nH]cnc1C(=O)N[C@H](CN)CC(C)C)NC(=O)c1nc[nH]c1C(=O)N[C@@H](CC(=O)O)C(=O)O,.,.,.,?,-34.2
CCC1CCC(N2CCN(c3ccccc3F)CC2)CC1 (configuration not stated),-3.8,4.9,-2.8,-77.5*,-14.8
Cc1ccc(C(=O)NCCc2nnc3c(C(F)(F)F)cc(Cl)cn23)o1,-33.2*,-0.2,-8.7,9.0,2.3
CCN(Cc1ccccc1)C(=O)Cn1c(=O)n(-c2ccccc2)c(=O)c2c1c1cc(C)ccc1n2C,-3.1,2.3,-2.2,.,-15.4
CC1(C(=O)Nc2ccc3c(c2)OCO3)CCN1C(=O)CCc1cccs1 (configuration not stated),.,.,.,0.0,7.2
C#Cc1ccc(CN2CCC(C(=O)Nc3ccc(Oc4ccccc4)nc3)CC2)cc1,-12.4,40.8*,-4.7,-3.9,-14.8
COc1ccc(CNC(=O)c2ccc(N(C)S(=O)(=O)c3ccc(C)cc3)cc2)cc1,1.6,11.4,-8.7,-10.6,-16.6
CCc1ccc(-n2c(=S)sc3c(=O)[nH]c(SCC(=O)NC4CCCCC4)nc32)cc1,.,.,.,-50.6*,-1.9
Cc1ccc(OCCCC(=O)Nc2sc3c(c2C(N)=O)CCCC3)cc1,10.1,-0.4,3.0,.,1.0
CCCCN(C)CCCNC(=O)Cn1ncc2c3ccccc3n(Cc3cc(C)ccc3C)c2c1=O,-0.3,96.2*,-1.4,.,-16.8
Cn1nc(-c2ccc3c(c2)OCCO3)c2ccccc2c1=O,-33.9*,20.2,-6.0,15.3,16.9
CCCCCCSc1cc(-c2nc3ccc(C)cn3c2NCCCC)ccc1OC,.,.,.,131.9,70.9*
CCCCN(C)CCCNC(=O)Cn1ncc2c3ccccc3n(Cc3ccccc3F)c2c1=O,6.1,8.6,-3.5,.,-24.5
COc1ccc(C2C=C(c3ccc(C)cc3)Nc3ncnn32)cc1 (configuration not stated),3.8,-0.8,-1.4,0.0,-5.6
CC(C)(C)c1ccc(-n2ncc3c2CCCC3NC(=O)CCN2CCCCC2=O)cc1 (configuration not stated),-5.3,7.4,1.2,2.0,10.1
Cn1c(=NC(=O)C2CC2)sc2cccc(F)c21,-40.5*,2.9,-6.5,20.2,-0.9
Cc1c(OCC(=O)NCc2ccccn2)ccc2c(-c3ccccc3)cc(=O)oc12,5.0,0.2,-2.1,9.0,-4.5
COc1cc2[nH]c(=O)n(C3CCCCC3)c(=O)c2cc1OC,-12.5,-3.1,3.7,-8.3,-0.8
CCOc1ccc(-c2cc(C(=O)NCc3ccccc3Cl)c3ccccc3n2)cc1,-36.2*,-1.7,-2.2,.,-1.1
Cc1nc(SCC(=O)Nc2ccccc2Cl)cc(-c2ccccc2)n1,-10.3,4.2,1.2,.,15.9
COc1cc(C(=O)Nc2ccccc2N2CCN(S(C)(=O)=O)CC2)cc(OC)c1OC,9.7,2.3,2.1,3.2,2.9
CCOC(=O)C1CCN(Cc2cnc(NC(=O)OC)s2)CC1,0.3,3.2,-6.2,-6.5,10.7
